# Compound: Cc1ccc(-c2ccc3c(ccc4sc5c(c43)NC[C@@H](C)NC5=O)n2)cn1
# Assay: kinase activity remaining relative to vehicle control; higher = less inhibition
# Method: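 In vitro radiometric kinase profiling of the MK2 inhibitor PF-3644022 at 0.1, 1 and 10 µM against a panel of kinases (MRC International Centre for Kinase Profiling, Dundee). Read-out is % kinase activity remaining relative to the vehicle control, mean of n=2.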
# Sequence of UniProt P80192 (P80192 whole entry, looked up): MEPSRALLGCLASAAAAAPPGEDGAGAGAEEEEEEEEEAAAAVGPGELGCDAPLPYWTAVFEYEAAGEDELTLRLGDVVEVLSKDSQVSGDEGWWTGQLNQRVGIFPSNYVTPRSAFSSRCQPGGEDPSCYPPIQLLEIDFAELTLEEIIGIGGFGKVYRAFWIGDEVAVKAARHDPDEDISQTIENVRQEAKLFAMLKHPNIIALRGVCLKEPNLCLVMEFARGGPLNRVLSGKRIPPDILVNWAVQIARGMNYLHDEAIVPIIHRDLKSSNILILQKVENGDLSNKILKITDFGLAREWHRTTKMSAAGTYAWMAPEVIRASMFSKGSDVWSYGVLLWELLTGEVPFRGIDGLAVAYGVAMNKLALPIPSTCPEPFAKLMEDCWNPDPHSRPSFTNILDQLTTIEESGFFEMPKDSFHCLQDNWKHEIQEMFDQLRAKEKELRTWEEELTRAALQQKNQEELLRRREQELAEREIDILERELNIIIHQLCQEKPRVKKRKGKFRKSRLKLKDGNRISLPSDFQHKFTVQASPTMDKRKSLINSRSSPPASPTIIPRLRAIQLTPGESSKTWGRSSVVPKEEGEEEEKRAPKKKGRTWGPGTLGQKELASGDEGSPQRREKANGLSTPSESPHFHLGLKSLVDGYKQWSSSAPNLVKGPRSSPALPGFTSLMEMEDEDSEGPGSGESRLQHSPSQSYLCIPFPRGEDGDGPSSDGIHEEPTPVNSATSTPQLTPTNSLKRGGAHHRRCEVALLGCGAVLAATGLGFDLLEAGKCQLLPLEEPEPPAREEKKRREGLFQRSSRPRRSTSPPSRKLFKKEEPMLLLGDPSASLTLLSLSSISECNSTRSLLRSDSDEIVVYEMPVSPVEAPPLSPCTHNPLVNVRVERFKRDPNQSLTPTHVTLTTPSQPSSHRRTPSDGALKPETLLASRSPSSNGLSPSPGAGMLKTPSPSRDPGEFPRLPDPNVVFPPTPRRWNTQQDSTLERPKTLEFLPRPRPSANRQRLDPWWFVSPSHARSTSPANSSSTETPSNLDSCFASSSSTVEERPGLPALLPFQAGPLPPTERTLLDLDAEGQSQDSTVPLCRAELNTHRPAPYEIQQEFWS
# Sequence of UniProt Q9H0K1 (Q9H0K1 whole entry, looked up): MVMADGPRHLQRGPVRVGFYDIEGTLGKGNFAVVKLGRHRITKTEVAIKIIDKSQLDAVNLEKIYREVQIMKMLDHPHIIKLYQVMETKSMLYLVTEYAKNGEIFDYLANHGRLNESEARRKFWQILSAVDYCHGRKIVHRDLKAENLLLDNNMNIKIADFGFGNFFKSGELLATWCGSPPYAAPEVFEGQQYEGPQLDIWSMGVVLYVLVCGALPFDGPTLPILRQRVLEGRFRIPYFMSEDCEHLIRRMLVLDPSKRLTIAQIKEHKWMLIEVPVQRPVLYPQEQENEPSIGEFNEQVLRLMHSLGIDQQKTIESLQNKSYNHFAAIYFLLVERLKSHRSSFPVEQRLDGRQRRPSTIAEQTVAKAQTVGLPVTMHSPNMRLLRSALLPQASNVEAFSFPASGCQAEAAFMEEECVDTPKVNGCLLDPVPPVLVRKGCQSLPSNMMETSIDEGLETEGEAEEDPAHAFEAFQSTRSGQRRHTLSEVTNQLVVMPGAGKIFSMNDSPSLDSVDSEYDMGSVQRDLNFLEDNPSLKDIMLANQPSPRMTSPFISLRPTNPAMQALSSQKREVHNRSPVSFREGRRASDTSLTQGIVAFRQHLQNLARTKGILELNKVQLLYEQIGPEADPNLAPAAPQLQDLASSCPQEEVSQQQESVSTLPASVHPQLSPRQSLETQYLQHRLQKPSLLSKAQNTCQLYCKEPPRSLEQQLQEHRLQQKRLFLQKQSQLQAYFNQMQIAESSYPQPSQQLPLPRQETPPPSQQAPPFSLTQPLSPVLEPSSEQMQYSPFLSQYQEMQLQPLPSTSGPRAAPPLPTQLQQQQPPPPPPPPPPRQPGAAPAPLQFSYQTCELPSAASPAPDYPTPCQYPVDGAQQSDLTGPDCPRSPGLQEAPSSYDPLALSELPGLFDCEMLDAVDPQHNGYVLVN
# Sequence of UniProt Q7KZI7 (Q7KZI7 whole entry, looked up): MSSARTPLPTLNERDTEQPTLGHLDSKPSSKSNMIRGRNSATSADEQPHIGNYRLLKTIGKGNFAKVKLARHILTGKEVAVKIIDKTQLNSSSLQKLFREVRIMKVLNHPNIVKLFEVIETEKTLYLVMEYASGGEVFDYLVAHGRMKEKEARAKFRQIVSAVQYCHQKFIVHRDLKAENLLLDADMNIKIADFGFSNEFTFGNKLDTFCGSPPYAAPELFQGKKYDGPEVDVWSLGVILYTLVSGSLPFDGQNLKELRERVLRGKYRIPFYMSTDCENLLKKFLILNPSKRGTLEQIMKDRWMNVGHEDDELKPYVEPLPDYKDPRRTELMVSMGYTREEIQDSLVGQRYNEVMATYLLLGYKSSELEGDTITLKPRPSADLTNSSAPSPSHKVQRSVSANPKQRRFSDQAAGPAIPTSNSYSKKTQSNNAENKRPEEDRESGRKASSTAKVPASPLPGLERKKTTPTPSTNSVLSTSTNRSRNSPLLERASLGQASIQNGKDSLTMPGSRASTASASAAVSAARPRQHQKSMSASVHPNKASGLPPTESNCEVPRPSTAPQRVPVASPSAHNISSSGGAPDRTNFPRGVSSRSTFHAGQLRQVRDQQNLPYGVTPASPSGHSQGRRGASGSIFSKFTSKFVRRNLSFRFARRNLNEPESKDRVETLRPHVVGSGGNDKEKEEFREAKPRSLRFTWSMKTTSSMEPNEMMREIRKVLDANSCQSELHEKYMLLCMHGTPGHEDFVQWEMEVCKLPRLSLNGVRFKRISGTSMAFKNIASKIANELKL
# Sequence of UniProt Q9NWZ3 (Q9NWZ3 whole entry, looked up): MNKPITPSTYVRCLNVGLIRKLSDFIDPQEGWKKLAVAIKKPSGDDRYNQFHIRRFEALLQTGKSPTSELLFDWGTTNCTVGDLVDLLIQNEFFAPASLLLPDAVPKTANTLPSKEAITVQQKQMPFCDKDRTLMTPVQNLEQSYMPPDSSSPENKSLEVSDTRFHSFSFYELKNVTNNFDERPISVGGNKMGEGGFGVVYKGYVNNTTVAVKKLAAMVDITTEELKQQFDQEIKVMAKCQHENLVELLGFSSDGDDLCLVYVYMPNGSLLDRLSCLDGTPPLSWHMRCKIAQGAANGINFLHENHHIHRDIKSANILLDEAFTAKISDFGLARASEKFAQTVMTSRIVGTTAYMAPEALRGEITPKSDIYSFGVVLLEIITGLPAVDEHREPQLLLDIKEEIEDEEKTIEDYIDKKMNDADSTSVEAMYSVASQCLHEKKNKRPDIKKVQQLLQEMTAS
# Sequence of UniProt P43403 (P43403 whole entry, looked up): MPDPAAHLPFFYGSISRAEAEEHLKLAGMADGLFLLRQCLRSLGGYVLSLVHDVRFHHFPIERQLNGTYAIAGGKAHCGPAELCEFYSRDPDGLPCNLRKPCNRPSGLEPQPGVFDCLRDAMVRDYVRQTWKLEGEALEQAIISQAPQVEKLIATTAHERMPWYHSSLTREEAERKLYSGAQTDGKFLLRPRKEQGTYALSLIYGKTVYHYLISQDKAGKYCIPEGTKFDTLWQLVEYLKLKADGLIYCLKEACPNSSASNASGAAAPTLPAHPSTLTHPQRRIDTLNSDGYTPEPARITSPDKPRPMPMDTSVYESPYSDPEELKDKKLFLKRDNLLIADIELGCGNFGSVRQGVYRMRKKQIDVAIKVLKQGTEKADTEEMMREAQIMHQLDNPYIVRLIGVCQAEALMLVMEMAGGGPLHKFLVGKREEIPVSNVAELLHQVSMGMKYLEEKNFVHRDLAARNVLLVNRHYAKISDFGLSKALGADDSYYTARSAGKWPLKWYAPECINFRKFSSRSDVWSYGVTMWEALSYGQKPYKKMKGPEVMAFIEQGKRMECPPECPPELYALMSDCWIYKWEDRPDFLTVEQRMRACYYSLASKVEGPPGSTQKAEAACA
# Sequence of UniProt Q9P1W9 (Q9P1W9 whole entry, looked up): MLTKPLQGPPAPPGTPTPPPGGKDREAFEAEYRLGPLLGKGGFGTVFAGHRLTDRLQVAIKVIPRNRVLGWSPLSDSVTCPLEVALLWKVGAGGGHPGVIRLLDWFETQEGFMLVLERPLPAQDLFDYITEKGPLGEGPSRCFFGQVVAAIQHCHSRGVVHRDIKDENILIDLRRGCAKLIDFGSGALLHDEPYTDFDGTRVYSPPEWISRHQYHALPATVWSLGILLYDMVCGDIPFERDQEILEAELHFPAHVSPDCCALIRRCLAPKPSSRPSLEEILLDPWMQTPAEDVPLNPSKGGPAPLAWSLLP
# Sequence of UniProt P49760 (P49760 whole entry, looked up): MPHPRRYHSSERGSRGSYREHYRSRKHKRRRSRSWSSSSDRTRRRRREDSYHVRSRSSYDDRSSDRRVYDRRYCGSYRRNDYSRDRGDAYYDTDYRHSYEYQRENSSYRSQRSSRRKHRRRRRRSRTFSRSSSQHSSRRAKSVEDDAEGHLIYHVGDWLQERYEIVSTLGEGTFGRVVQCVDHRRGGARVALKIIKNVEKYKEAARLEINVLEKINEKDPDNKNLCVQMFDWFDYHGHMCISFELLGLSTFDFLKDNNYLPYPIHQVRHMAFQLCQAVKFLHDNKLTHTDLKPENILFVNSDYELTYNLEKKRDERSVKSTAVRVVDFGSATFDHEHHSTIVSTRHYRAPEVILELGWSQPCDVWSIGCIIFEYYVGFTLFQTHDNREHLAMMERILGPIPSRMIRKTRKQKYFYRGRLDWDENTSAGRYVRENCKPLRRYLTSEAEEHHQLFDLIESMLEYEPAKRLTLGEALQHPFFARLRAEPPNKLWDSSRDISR
Target,kinase activity remaining (inhibitor concentration 0.1 µM),kinase activity remaining (inhibitor concentration 1 µM),kinase activity remaining (inhibitor concentration 10 µM)
MARK2 (UniProt Q7KZI7),116%,113%,95%
SIK2 (UniProt Q9H0K1),99%,86%,77%
CAMK1 (UniProt Q14012),96%,97%,68%
PIM2 (UniProt Q9P1W9),103%,103%,66%
IRAK4 (UniProt Q9NWZ3),94%,62%,24%
CLK2 (UniProt P49760),86%,43%,9%
EPH-B1,113%,106%,106%
TTK (UniProt P33981),117%,101%,84%
TAK1,113%,109%,70%
MLK1 (UniProt P80192),99%,95%,60%
IR,123%,125%,133%
TSSK1 (UniProt Q9BXA7),97%,85%,89%
ZAP70 (UniProt P43403),93%,100%,95%
